Assay [1] deals with Lysosomal acid glucosylceramidase (Homo sapiens) (UniProt P04062). In words: Glucocerebrosidase-p2 (AID 348; in the data active = potency below about 10 µM; also: potency is read from the fitted curve at half-maximal effect). Particulars: purified GBA, blue fluorogenic substrate, 40 min. The procedure, abridged: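 Normal human glucocerebrosidase (0.2 nM) with blue fluorogenic substrate (80 uM final) in citrate/phosphate pH 5.9 with 10mM sodium taurocholate, 0.01% tween-20; 40 min RT, NaOH/glycine stop; fluorescence Ex 365/Em 440; AC50 from a titration from 0.6 nM upwards.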

Assay [2] can be described thus: AP1 Signaling Pathway (AID 357).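 Also: ME-180 reporter cells stimulated with EGF at its EC50 level; % is scaled to controls: 0 for no effect and ±100 for the full control effect.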 The conditions noted are these: ME-180 AP-1-bla reporter, EGF-induced, beta-lactamase ratio, 5 h; at 7.69 µM (top of the series) unless noted. The method, boiled down:
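In this screen, ME-180 cells in Opti-MEM with 0.5% dialyzed FBS received EC50 EGF and compound titrations for 5 h. AP-1 reporter beta-lactamase was detected via CCF4 ratio, giving AC50 for positive and negative modulators.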

Assay [3] is described as follows: NFAT Signaling Pathway (AID 444).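 Also: carbachol stimulus at about its EC50 of 1 µM final; % is scaled to controls: 0 for no effect and ±100 for the full control effect.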 The conditions noted are these: Jurkat NFAT-bla M1, carbachol, beta-lactamase ratio, 5 h; at 7.69 µM (top of the series) unless noted. The procedure, abridged:
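Jurkat cells with NFAT-driven β-lactamase reporter and co-expressed M1 receptor, stimulated with carbachol (final 1 uM, ~EC50), compound titration, 5 h at 37 °C. CCF4 loaded 1 h at RT; 460/530 nm ratio gave %activity and AC50.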

Assay [4] can be described thus: Stat Signaling Pathway (AID 446).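 Also: ME-180 cervical cancer cells given 40 pM IL-6 alongside compound; SIE-controlled beta-lactamase reporter measured as 460/530 nm FRET emission ratio; % is scaled to controls: 0 for no effect and ±100 for the full control effect.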 Particulars: ME-180 SIE beta-lactamase reporter, IL-6 stimulated, 5 h; at 7.69 µM (top of the series) unless noted. The procedure, abridged:
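Compound effects on IL-6-induced STAT reporter activity were measured in ME-180 cells. After overnight culture, cells were co-treated with 40 pM IL-6 for 5 hrs before beta-lactamase substrate loading at room temperature.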

Assay [5] concerns the target Glucocorticoid receptor (Homo sapiens) (UniProt P04150). Nature of the assay: GR-EFC Redistribution (AID 451; calls by dose curve; also: potency is read from the fitted curve at half-maximal effect). The conditions noted are these: CHO-K1 GR-EFC translocation, beta-gal luminescence, 2 h. The procedure, abridged: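 CHO-K1 cells expressing nuclear EA and GR-ED fragments of b-gal; compounds titrated up to 46 uM final, 2 h at 37 C. GR nuclear translocation read as complemented b-gal luminescence after 1 h RT detection.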

Assay [6] concerns the target Mitogen-activated protein kinase 10 (Mus musculus) (UniProt Q61831). In words: JNK3 AlphaScreen Assay (AID 530).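 Also: kinase came from lysate of stimulated human HepG2 cells; signal reports phosphorylation of biotinylated GST-cJun 1-79 at Ser73 with 10 µM ATP; % is scaled to controls: 0 for no effect and ±100 for the full control effect.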 Particulars: JNK3 lysate, c-Jun phosphorylation; series mostly up to 57.1 µM. The method, boiled down:
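HepG2 lysate (IL-1b/TNFa pre-activated) + biotin-GST-cJun 1-79 + anti-pSer73 cJun; cpd titration, 15 min RT; ATP 10 uM start; Tris pH 7.6, MgCl2, DTT, vanadate; beads in EDTA buffer; AlphaScreen.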

The target in assay [7] is 3',5'-cyclic-AMP phosphodiesterase 4B (Homo sapiens) (UniProt Q07343). In words: qHTS Assay for Inhibitors of PDE-IV (AID 607; active = well fitted activation curve with a large enough effect in the main read-out, with a control signal flat, not every such curve was filed as active; also: % of control where 0% means no effect). Particulars: HEK293 ACTOne CNG channel cells, membrane potential fluorescence; series mostly up to 22.9 µM. The procedure, abridged: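 ACTOne HEK293 cells carry a modified cAMP-gated CNG channel and express endogenous PDE4; plated 1000 cells/well, compounds up to 22.9 uM final. Membrane-potential dye fluorescence (ex 535/em 590) was read; parental cells received 10 uM forskolin + 100 uM RO 20-1724.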

The target in assay [8] is Cytochrome P450 3A4 (Homo sapiens) (UniProt P08684). Nature of the assay: qHTS Assay for Inhibitors and Substrates of Cytochrome P450 3A4 (AID 884; active = well fitted curve in the direction sought with a large enough effect; an effect the other way counts as inactive or inconclusive; also: % is scaled to controls: 0 for no effect and ±100 for the full control effect; nearly all actives have a fitted effect of over 50% in size). The conditions noted are these: recombinant CYP3A4, Luciferin-PPXE luminescence; series mostly up to 57.1 µM. The procedure, abridged:
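Luminescent readout of luciferin produced by CYP3A4 (20 nM) dealkylation of Luciferin-PPXE, 25 uM (its KM). NADPH-driven reaction ran 60 min at RT after 10 min compound preincubation; data scaled to 57 uM ketoconazole as 100% inhibition.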

Assay [9] has the same target. In words: qHTS Assay for Activators of Cytochrome P450 3A4 (AID 885; active = well fitted curve in the direction sought with a large enough effect; an effect the other way counts as inactive or inconclusive; also: potency is read from the fitted curve at half-maximal effect; nearly all actives have a fitted effect of over 65% in size). The conditions noted are these: recombinant CYP3A4, Luciferin-PPXE luminescence, 60 min; series mostly up to 57.1 µM. The procedure, abridged:
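CYP3A4 activity: Luciferin-PPXE O-dealkylation, 25uM substrate, 200mM KPO4, RT throughout. Read-out is luciferase luminescence; higher values reflect activation.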

Assay [10] in a line: qHTS Assay for Identification of Small Molecule Agonists for Hypoxia Response Element Signaling Pathway (AID 914; active = well fitted activation curve with a large enough effect in the signal ratio, with a control signal flat, not every such curve was filed as active; the % refers to the signal ratio; also: % of control where 0% means no effect). The conditions noted are these: ME-180 (cervical carcinoma) HRE-bla reporter, beta-lactamase ratio, CoCl2, 17 h; activation: stronger effect = higher value. The procedure, abridged: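 Reporter activity (beta-lactamase, CCF4 460nm/530nm ratio) in HRE-bla ME-180 cells is recorded after 17 h compound exposure with EC50 CoCl2 at 37 degrees Celsius. AC50 values come from titration data.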

Assay [11] is described as follows: qHTS Assay for Lipid Storage Modulators (AID 1519; calls by dose curve). Particulars: Drosophila S3 cells, BODIPY lipid droplet/cell ratio, laser cytometry, cells loaded with oleic acid; for activity change, negative = inhibition: at 57.5 µM (top of the series). The method, boiled down:
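Cells seeded at 5,000 per well were treated with compounds over a concentration series and loaded with oleic acid (400 uM, as added). Lipid droplet fluorescence (488 nm excitation, 500-530 nm channel) was read by laser-scanning cytometry and normalized to 20 uM Triacsin C.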

Assay [12] can be described thus: Primary qHTS for small molecule stabilizers of the endoplasmic reticulum resident proteome: Secreted ER Calcium Modulated Protein (SERCaMP) assay (AID 1508630; active = well fitted curve in the direction sought with a large enough effect; an effect the other way counts as inactive or inconclusive; also: % is scaled to controls: 0 for no effect and ±100 for the full control effect). Particulars: SH-SY5Y GLuc-SERCaMP (Gaussia luciferase released on ER calcium loss) secretion, thapsigargin, luminescence; series mostly up to 38.4 µM. The procedure, abridged:
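The SH-SY5Y reporter protocol was run at 3 concentrations up to 38.3 uM (primary) or 11 concentrations (follow-up): 16 h compound, 100 nM thapsigargin for 4 h, then extracellular luciferase luminescence.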

For assay [13], the target named is Cytochrome P450 2C9 (Homo sapiens) (UniProt P11712). In words: qHTS Assay for Inhibitors and Substrates of Cytochrome P450 2C9 (AID 883; active = well fitted curve in the direction sought with a large enough effect; an effect the other way counts as inactive or inconclusive; also: potency is read from the fitted curve at half-maximal effect; nearly all actives have a fitted effect of over 60% in size). Particulars: recombinant CYP2C9, luciferin-H luminescence, 60 min; series mostly up to 57.1 µM. The procedure, abridged:
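Human CYP2C9 (10nM) with Luciferin-H at 100uM (its KM) in 25mM KPO4; compound preincubated 10 min at 37C, then NADPH regeneration for 60 min at 37C. Luciferin read by luminescence after detection reagent; normalized to 57uM sulphaphenazole as full inhibition.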

For assay [14], the target named is Cytochrome P450 2C19 (Homo sapiens) (UniProt P33261). In words: qHTS Assay for Inhibitors and Substrates of Cytochrome P450 2C19 (AID 899; active = well fitted curve in the direction sought with a large enough effect; an effect the other way counts as inactive or inconclusive; also: potency is read from the fitted curve at half-maximal effect; nearly all actives have a fitted effect of over 60% in size). The conditions noted are these: recombinant CYP2C19, luciferin-H EGE luminescence; series mostly up to 57.1 µM. The method, boiled down:
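5 nM human CYP2C19 with 10uM Luciferin-H EGE (at KM) in 50mM KPO4, compound preincubated 10 min at 37C, then NADPH regeneration for 60 min at 37C. Luciferin read by luminescence after detection reagent; normalized to 57uM ketoconazole as full inhibition.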

For assay [15], the target named is Glucocorticoid receptor (Homo sapiens) (UniProt P04150). In words: GR-GFP Redistribution (AID 450;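 active = compounds whose dose series gives a full or clear partial fitted curve of increased nuclear translocation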; also: potency is read from the fitted curve at half-maximal effect). Particulars: U2OS GR-GFP nuclear translocation, laser cytometry, 2 h.
Assay [16] deals with Ubiquitin carboxyl-terminal hydrolase 1 (Homo sapiens) (UniProt O94782). Nature of the assay: Inhibitors of USP1/UAF1: Pilot qHTS (AID 504865; active = well fitted curve in the direction sought with a large enough effect; an effect the other way counts as inactive or inconclusive;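 also: rhodamine fluorescence freed from ubiquitin-rhodamine substrate followed over time; top concentration of the series differs between compounds; % is scaled to controls: 0 for no effect and ±100 for the full control effect; nearly all actives have a fitted effect of over 35% in size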). Particulars: purified USP1/UAF1, Ub-rhodamine cleavage fluorescence; series mostly up to 54.9 µM. The procedure, abridged:
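Kinetic fluorescence assay: 1nM USP1/UAF1, 15 min compound preincubation, then 150nM Ub-Rho; 480/540 nm.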

Assay [17] can be described thus: Confirmation and Secondary Assay for Modulators of Hemoglobin Beta Chain Splicing at IVS2 654 locus (AID 910; active = well fitted curve in the direction sought with a large enough effect; an effect the other way counts as inactive or inconclusive;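 also: HeLa cells stably carrying EGFP split by mutant beta-globin IVS2-654 intron; % of control where 0% means no effect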). Particulars: HeLa EGFP-654 splicing reporter, GFP fluorescence, 48 h; series mostly up to 38.3 µM. The procedure, abridged:
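HeLa cells stably expressing EGFP interrupted by β-globin IVS2-654 intron, seeded overnight in Opti-MEM/2% FCS, then treated 2 days at 37 °C. Restored splicing read as total peak GFP intensity per well by laser scanning cytometry (488 nm excitation, 500–520 nm emission); 500 nM antisense PNA as control.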

A short description of assay [18]: Confirmation and Secondary Assay for Modulators of Hemoglobin Beta Chain Splicing at IVS2 705 locus (AID 930; active = well fitted curve in the direction sought with a large enough effect; an effect the other way counts as inactive or inconclusive;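 also: HeLa cells stably expressing the EGFP-705 splicing reporter; % of control where 0% means no effect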). The conditions noted are these: HeLa EGFP-705 splicing reporter, GFP fluorescence, 48 h; series mostly up to 38.3 µM. The procedure, abridged: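 Stable HeLa line with EGFP disrupted by mutant beta-globin intron 2 (705). Overnight attachment, then 2 days of compound at 37C, 5% CO2. Signal: peak GFP intensity summed over objects 5-250 µm.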

Setting [19] is: measured here: cell count channel max response.
Setting [20] is: measured here: lipid channel max response.

We go through five compounds from PubChem BioAssay (NCATS).

Inconclusive results are not listed. Active and inactive are the calls of the source. Unless noted, calls follow the shape of the dose curve; as a rule, active = well fitted curve in either direction with a large enough effect (not every such curve was filed as active); inconclusive = small, poorly fitted or top-dose-only effect, or another doubt; inactive = flat fitted curve, though single readings scatter.

Chain of Glucocorticoid receptor (Homo sapiens) (P04150 whole entry, looked up, the tested form may be a part): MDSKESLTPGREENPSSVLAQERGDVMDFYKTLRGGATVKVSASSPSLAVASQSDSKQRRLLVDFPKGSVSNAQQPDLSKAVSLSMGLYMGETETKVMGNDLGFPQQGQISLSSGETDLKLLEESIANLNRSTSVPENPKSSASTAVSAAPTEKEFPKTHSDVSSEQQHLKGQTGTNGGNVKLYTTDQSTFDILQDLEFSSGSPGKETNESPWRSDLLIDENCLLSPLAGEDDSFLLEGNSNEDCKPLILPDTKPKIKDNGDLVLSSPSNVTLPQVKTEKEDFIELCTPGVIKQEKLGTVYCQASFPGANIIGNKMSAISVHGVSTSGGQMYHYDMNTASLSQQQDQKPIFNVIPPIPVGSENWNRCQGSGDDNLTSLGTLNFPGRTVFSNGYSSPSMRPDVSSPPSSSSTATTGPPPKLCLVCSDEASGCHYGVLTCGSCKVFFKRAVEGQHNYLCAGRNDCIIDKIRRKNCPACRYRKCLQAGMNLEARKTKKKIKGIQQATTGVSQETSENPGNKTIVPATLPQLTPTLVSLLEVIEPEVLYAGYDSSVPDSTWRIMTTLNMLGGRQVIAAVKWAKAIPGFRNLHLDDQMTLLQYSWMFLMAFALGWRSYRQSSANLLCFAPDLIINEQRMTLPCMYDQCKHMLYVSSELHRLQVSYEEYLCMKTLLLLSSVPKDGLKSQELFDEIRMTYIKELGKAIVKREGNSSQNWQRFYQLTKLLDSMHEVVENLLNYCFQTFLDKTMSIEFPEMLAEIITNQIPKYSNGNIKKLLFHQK
Chain of 3',5'-cyclic-AMP phosphodiesterase 4B (Homo sapiens) (Q07343 whole entry, looked up): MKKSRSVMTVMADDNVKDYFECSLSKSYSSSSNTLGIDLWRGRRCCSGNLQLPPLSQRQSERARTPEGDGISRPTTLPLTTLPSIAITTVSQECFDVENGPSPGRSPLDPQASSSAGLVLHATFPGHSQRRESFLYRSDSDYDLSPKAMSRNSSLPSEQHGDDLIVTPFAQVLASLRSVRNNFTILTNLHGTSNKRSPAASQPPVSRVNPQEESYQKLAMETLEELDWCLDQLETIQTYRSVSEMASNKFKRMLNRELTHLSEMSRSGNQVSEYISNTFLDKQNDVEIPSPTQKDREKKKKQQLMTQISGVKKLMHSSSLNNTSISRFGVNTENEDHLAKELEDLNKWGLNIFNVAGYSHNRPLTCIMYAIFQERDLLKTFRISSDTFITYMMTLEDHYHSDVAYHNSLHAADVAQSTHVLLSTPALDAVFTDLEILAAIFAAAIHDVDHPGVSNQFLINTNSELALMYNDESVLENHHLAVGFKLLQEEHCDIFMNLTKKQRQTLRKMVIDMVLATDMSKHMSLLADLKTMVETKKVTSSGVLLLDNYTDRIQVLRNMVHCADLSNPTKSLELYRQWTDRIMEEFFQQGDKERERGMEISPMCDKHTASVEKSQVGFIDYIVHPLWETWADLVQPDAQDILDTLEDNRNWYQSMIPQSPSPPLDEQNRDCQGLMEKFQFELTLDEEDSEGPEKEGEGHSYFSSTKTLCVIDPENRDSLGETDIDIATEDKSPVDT
Chain of Lysosomal acid glucosylceramidase (Homo sapiens) (P04062 whole entry, looked up): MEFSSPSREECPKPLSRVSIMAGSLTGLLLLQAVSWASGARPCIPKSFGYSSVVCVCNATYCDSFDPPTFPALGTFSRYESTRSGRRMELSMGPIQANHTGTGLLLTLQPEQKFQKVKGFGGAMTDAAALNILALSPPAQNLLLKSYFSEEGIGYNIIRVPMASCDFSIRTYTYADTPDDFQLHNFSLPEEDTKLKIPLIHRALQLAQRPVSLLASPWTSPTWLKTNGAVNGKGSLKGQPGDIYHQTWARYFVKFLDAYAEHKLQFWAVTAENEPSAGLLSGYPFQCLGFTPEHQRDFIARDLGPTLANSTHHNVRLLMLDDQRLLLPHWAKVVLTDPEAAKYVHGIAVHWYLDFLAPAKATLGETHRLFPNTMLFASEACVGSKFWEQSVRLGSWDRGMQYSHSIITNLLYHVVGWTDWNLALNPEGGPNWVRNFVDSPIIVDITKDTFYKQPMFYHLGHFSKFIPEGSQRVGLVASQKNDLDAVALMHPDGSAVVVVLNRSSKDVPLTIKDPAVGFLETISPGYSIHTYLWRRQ
Chain of Cytochrome P450 3A4 (Homo sapiens) (P08684 whole entry, looked up): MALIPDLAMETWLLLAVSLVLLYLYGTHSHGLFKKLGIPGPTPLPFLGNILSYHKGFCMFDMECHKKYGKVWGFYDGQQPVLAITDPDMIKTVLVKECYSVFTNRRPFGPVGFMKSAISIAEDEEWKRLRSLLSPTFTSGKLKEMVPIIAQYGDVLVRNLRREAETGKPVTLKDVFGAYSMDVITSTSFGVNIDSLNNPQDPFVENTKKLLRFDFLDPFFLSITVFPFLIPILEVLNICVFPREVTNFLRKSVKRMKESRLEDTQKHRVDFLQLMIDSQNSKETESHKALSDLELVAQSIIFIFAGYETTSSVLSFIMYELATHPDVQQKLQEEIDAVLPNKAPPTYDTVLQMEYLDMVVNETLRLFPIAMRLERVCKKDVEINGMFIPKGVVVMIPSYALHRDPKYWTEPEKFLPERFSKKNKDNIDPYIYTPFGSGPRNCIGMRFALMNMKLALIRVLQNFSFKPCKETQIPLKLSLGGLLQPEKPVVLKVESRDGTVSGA
Chain of Ubiquitin carboxyl-terminal hydrolase 1 (Homo sapiens) (O94782 whole entry, looked up): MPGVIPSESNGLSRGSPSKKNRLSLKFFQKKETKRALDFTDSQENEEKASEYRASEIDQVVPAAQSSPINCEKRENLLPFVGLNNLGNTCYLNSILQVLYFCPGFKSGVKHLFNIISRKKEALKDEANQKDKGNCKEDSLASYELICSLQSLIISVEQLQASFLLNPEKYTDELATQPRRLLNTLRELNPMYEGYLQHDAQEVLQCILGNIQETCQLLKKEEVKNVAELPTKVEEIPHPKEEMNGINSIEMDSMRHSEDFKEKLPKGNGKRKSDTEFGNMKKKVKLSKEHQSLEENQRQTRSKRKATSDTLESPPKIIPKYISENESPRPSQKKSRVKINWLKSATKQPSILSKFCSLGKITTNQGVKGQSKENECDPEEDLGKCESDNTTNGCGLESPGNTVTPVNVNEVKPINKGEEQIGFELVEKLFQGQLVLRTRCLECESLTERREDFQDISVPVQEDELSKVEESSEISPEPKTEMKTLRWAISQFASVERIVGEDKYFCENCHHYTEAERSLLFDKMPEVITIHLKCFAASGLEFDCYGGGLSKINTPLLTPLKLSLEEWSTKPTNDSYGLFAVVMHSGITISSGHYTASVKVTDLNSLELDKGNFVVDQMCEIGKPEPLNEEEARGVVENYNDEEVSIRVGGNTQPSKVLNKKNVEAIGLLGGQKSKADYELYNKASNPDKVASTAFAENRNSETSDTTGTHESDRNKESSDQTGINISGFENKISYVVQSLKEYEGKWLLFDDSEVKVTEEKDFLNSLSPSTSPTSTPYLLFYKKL
Chain of Cytochrome P450 2C9 (Homo sapiens) (P11712 whole entry, looked up): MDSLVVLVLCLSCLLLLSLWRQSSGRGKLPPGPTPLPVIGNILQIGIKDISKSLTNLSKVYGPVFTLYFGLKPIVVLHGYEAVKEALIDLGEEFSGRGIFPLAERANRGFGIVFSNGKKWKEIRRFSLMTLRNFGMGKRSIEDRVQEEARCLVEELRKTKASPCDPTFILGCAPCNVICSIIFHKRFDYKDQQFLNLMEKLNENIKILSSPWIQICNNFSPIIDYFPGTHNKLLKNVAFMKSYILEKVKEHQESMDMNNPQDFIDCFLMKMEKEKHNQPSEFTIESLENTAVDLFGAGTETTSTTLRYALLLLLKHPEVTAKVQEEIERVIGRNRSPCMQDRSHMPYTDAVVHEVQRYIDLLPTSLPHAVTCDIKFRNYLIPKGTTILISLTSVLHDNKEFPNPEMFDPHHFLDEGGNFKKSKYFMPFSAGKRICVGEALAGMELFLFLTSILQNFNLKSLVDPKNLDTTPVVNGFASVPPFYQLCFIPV
Chain of Cytochrome P450 2C19 (Homo sapiens) (P33261 whole entry, looked up): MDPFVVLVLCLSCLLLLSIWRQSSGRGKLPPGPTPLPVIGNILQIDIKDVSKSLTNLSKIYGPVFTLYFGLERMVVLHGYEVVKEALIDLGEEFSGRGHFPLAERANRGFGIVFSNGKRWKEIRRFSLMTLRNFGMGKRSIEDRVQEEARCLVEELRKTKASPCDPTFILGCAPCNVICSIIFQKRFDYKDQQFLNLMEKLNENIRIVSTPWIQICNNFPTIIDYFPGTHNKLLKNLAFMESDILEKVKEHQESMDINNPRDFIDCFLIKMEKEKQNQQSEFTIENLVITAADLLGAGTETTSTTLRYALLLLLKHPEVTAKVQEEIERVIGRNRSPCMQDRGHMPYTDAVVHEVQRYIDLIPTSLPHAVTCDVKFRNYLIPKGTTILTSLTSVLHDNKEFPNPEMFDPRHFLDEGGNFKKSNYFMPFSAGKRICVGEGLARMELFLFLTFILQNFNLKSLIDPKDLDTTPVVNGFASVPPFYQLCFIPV

Regarding `O=C(c1ccco1)N1CCC2(CC1)CN(c1ccccc1)C2`, the Potency in assay [1] is > 11.4 µM (inactive); in assay [5], > 46 µM (inactive); in assay [9], 15.8 µM (active). Moreover, the activity change, negative = inhibition in [2] is -1.6% (inactive); in [3], 28.4% (inactive); in assay [11], 6.46% (inactive). In [4], the activity, negative = inhibition is -9.25% (inactive). For the same compound, the compound was called inactive in assay [6]. Further, the Potency entry in assay [7], in assay [8] and in assay [12] was “inactive” in each case. Also, the activation in assay [10] is -3.45% (inactive). Also, the max response is 15.8% in assay [11] (setting [19]) and 25.8% in assay [11] (setting [20]).

With `CS(=O)(=O)N1CCC2(CCCN(c3ccncc3)C2)CC1`, the Potency in assay [1] was > 11.4 µM (inactive); in assay [5] it was > 46 µM (inactive); in assay [13] it was 0.0794 µM (active); in assay [14] it was 1.26 µM (active). The results for the activity change, negative = inhibition in assay [2], in [3] and in [11] were 10.1% (inactive), -14.2% (inactive) and 4.5% (inactive), respectively. In addition, in assay [4], the activity, negative = inhibition was -2.99% (inactive). For the same compound, the compound was classed as inactive in [6]. The Potency entry in [7] and in assay [12] was “inactive” each time. The activation in [10] was 20.8% (inactive). For the same compound, the max response in assay [11] (setting [19]) was 17.1%; in [11] (setting [20]) it was 26.8%.

Regarding `c1nc(N2CCNCC2)c2cc(-c3ccoc3)ccc2n1`, the Potency is > 11.4 µM (inactive) in [1], > 46 µM (inactive) in [15] and > 46 µM (inactive) in assay [5]. The activity change, negative = inhibition in [2] was -10.9% (inactive); in assay [3], 9.12% (inactive); in assay [11], 3.07% (inactive). Also, the activity, negative = inhibition in assay [4] is -4.93% (inactive). For the same compound, the call in assay [6] was inactive. For the same compound, the Potency entry in assay [7], in assay [16] and in assay [12] was “inactive” each time. The max response in [11] (setting [19]) was found to be 29.3%; in [11] (setting [20]), 29.5%.

As for `O=C(c1csnn1)N1CCC2(CC1)CCN(c1ccccc1)CC2`, the Potency in [1] was > 11.4 µM (inactive); in assay [5], > 46 µM (inactive). In addition, the activity change, negative = inhibition was -9.9% (inactive) in assay [2], 25.1% (inactive) in [3] and 4.25% (inactive) in [11]. The activity, negative = inhibition in assay [4] is 1.19% (inactive). The call in assay [6] was inactive. For the same compound, the Potency result in assay [7] and in assay [12] was “inactive” each time. In addition, the activation in assay [10] is -15.4% (inactive). In addition, the max response was 1.9% in [11] (setting [19]) and 6.57% in assay [11] (setting [20]).

For the compound `CS(=O)(=O)Nc1cccc(-c2nccc(NCc3ccccc3)n2)c1`, the Potency in assay [1] is > 11.4 µM (inactive); in assay [15], > 46 µM (inactive); in assay [5] it was > 46 µM (inactive). For the same compound, the activity change, negative = inhibition in assay [2] is -20% (inactive); in [3] it was -4.2% (inactive); in assay [11], 6.93% (inactive). Moreover, the activity, negative = inhibition in [4] is -11.8% (inactive). Moreover, the outcome in assay [6], in [17] and in assay [18] was inactive. Besides, the Potency entry in assay [7], in [16] and in assay [12] was “inactive” each time. The figures for the max response in assay [11] (setting [19]) and in [11] (setting [20]) were -0.959% and 4.33%, respectively.
